# Screening data deposited in PubChem BioAssay by National Center for Advancing Translational Sciences (NCATS).
# Hits are enriched below; roughly 2.9% of the tested compounds scored in any of these assays.
# EPAC1 agonist: Validation qHTS for agonist of cAMP-regulated guanine nucleotide exchange factor 3 (EPAC1); Rap guanine nucleotide exchange factor 3 (Homo sapiens), O95398; EPAC1 Rap1b BODIPY-GDP exchange, fluorescence; Potency, µM, for the others: max response, positive = active, most hits filed as activators; hit rate 1% among 16,000; note: nearly all actives have a fitted effect of over 70% in size
# EPAC2 antag: Validation qHTS for antagonist of cAMP-regulated guanine nucleotide exchange factor 4 (EPAC2); Potency, µM (doses to about 112 µM), inactives show at the top dose activity, negative = inhibition, usual class: inhibitors; EPAC2 Rap1B BODIPY-GDP exchange, fluorescence; Rap guanine nucleotide exchange factor 4 (Homo sapiens), Q8WZA2; hit rate 1.7% among 16,000;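 note: 100% = activation by cAMP agonist control; nearly all actives have a fitted effect of over 40% in size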
#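 Fluorescent exchange read-out: 100 nM EPAC2 with 250 nM RAP1B–BODIPY-GDP and 50 uM GDP; BODIPY-GDP release lowers fluorescence. Read at 480/540 nm every 5 min for 30 min at room temperature; normalized to 6.5 mM cAMP.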
# Active calls of the source: *; i = inactive; ? = inconclusive; ! = not confirmed by another sample; [ ] = remark or other dose. Calls come from the whole dose curve; as a rule, active = well fitted curve in the direction sought with a large enough effect; inconclusive = small, poorly fitted or top-dose-only effect, or another doubt; inactive = no such curve, though single readings can be large; an effect the other way counts as inactive or inconclusive. Unless noted, % is set by controls: 0 for no effect and ±100 for the full control effect; potency is the fitted concentration of half-maximal effect.
SMILES,EPAC1 agonist,EPAC2 antag
C[C@]12C=CC(=O)C=C1CC[C@@H]1[C@@H]2CC[C@]2(C)OC(=O)CC[C@@H]12,-17.0%,-5.3%
Clc1ccc(CSC(Cn2ccnc2)c2ccc(Cl)cc2Cl)cc1 (stereo not given),50.1µM*!,44.7µM*!
CCCCC/C=C\C/C=C\C/C=C\C/C=C\CCCC(=O)NCC(=O)O,8.5%,40.3%
CCN1C[C@]2(COC)[C@H](O)C[C@H](OC)[C@@]34[C@@H]5C[C@@]6(O)[C@H](OC(=O)c7ccccc7)[C@@H]5[C@@](OC(C)=O)([C@@H]([C@H](OC)[C@H]23)[C@@H]14)[C@@H](O)[C@@H]6OC,-27.9%,7.5%
CC(C)(C)CC(C)(C)c1ccc(O)cc1,-211.5%,56.2µM*
CCCC[C@H]1C(=O)O[C@H](C)[C@H](NC(=O)c2cccc(NC=O)c2OC)C(=O)O[C@@H](C)[C@@H]1OC(=O)CC(C)C,-47.1%,?
CC[C@@]1(O)CC(O)c2c(cc3c(c2O)C(=O)c2c(O)ccc(O)c2C3=O)C1C(=O)OC (stereo not given in full),112µM*,37.9%
CCOP(=O)(NC(C)C)Oc1ccc(SC)c(C)c1 (stereo not given),-45.1%,50.1µM*
CCCCCC1C(=O)O[C@H](C)[C@@H](NC(=O)c2cccc(NC=O)c2O)C(=O)OC(C)C1OC(=O)CC(C)C (stereo not given in full),-194.6%,56.2µM*
CCOC(=O)[C@]12Cc3cc4c(cc3[C@H]1N(Cc1ccccc1)C(=O)c1ccccc12)OCO4,23.1%,?
C[C@]12CC[C@H]3[C@@H](CCC4=CC(=O)CC[C@@]43C)[C@@H]1CC[C@@H]2OC(=O)CCc1ccccc1,21.1%,-10.4%[239 µM]
O=C(O)c1ccccc1-c1c2cc(Br)c(=O)cc-2oc2[c]([Hg])c(O)c(Br)cc12,?,i
OC[C@@H](O)[C@H]1O[C@@H]2O[C@H](C(Cl)(Cl)Cl)O[C@@H]2[C@H]1O,-1.4%,-1.1%
CCCCCc1cc(O)c2c(c1)OC(C)(C)[C@@H]1CCC(C)=C[C@@H]21,-67.1%,?
CCCCCCC(C)(C)c1ccc([C@@H]2C[C@H](O)CC[C@@H]2CCCO)c(O)c1,-52.9%,28.2µM*
CC[C@H]1C[C@@H]2C[C@H]3c4[nH]c5ccc(OC)cc5c4CCN(C2)[C@@H]13,15.2%,14.6%[239 µM]
CCC(C)(C)c1ccc(O)cc1,-16.5%,-10.8%
CC(C)=CCN1CC[C@]2(C)c3cc(O)ccc3C[C@H]1[C@H]2C,0.7%,-10.7%[239 µM]
COc1cc(C[C@@H](C)N)c(OC)cc1Br,-14.3%,5.8%[239 µM]
O=C1c2ccccc2-c2cccc3cccc1c23,112µM*,2.5%
CCC(OC(C)=O)C(CC(C)NC)(c1ccccc1)c1ccccc1 (stereo not given),2.9%,-4.6%[239 µM]
O=C1c2ccccc2C(=O)C1C(=O)C(c1ccccc1)c1ccccc1,20.8%,79.4µM*
C[C@H]1[C@H]2Cc3ccc(O)cc3[C@]1(C)CCN2CCc1ccccc1,-8.7%,4.1%[239 µM]
CN(C)[C@H](Cc1ccccc1)c1ccccc1,-7.8%,1.5%
Cc1c(C(=O)c2cccc3ccccc23)c2cccc3c2n1[C@H](CN1CCOCC1)CO3,?,-22.9%
SMILES,EPAC1 agonist,EPAC2 antag
CCCCCC[C@H]1C(=O)O[C@H](C)[C@H](NC(=O)c2cccc(NC=O)c2O)C(=O)O[C@@H](C)[C@@H]1OC(=O)CC(C)C,-67.3%,44.7µM*
CCOC(=O)[C@]12Cc3cc(N(C)C)ccc3[C@H]1N(Cc1ccccc1)C(=O)c1ccccc12,29.3%,79.4µM*
COc1cc2occc2c2oc(=O)ccc12,?,15.5%
Oc1c(Cl)c(Cl)c(Cl)c(Cl)c1Cl,-64.3%,14.1µM*
CCOC(=O)/C=C(C)/C=C/C[C@@H](C)CCCC(C)C,-29.5%,-16.7%
CN1CC[C@]23c4c5ccc(O)c4O[C@H]2[C@@H](O)CC[C@H]3[C@H]1C5,-1.4%,29.6%[239 µM]
CN[C@@]1(c2ccccc2Cl)CCCCC1=O,0.9%,5.9%
O=C(C[C@@H]1NCCC[C@H]1O)Cn1cnc2cc(Br)c(Cl)cc2c1=O,-16.5%,17.5%
CCc1cc(OC)c(C[C@@H](C)N)cc1OC,4.3%,-2.8%[239 µM]
CCCn1c(C)c(C(=O)c2cccc3ccccc23)c2ccccc21,2.1%,20µM*
O=C1OC2(c3cc(Br)c(O)cc3Oc3c2cc(Br)c(O)[c]3[Hg])c2ccccc21 (stereo not given),39.8µM*!,i
CC[C@@H](O)C(C[C@@H](C)N(C)C)(c1ccccc1)c1ccccc1,8.7%,15.0%[239 µM]
